# This excerpt belongs to a sample that is enriched for hits.
# KDM5B inhibitor = inhibitors of human KDM5B histone demethylase; Q9UGL1; KDM5B demethylase, FDH-coupled NADH fluorescence (FDH is formaldehyde dehydrogenase); Potency, µM (titrated, usually from 57.7 µM), most hits filed as inhibitors; 2.6% of 220,000 active; active means well fitted inhibition curve with a large enough effect; further: 0% is about no effect; nearly all actives have a fitted effect of over 70% in size
#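 qHTS format, multiple compound concentrations. Buffer 50 mM HEPES pH 7.5/0.01% Tween-20; 200 nM KDM5BΔAP final; 10 min compound preincubation; substrate-mix levels 12.5 µM peptide, 25 µM α-KG, 0.25 mM NAD⁺; 30 min RT; ΔRFU.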
# Numbers without * were called inactive; i = inactive; + = active, no number; [ ] = another dose, or the depositor's remark. Potency means the concentration at half of the fitted maximal effect.
SMILES,KDM5B inhibitor
CC(C)[C@@H]1NC(=O)[C@H]2C[C@@]3(C)c4ccccc4N[C@H]3N2C1=O,i
CCn1c(=O)c2ccnn2c2ccc(C(=O)Nc3ccc(C)c(F)c3)cc21,8.91µM*
CC(=O)N(C1CC1)C1CCOC2(CCN(C(=O)c3ccc4nc[nH]c4c3)CC2)C1 (centres undefined),i
CCN1C(=O)c2ccccc2Sc2ccc(NC(=O)c3ccc(Cl)cc3)cc21,i[11.5 µM]
CN(C)C[C@@H]1CN(c2ncccn2)C[C@H]1NS(=O)(=O)Cc1ccc(F)cc1,25.1µM*
CCOc1ccc(NC(=O)c2ncn(-c3ccccc3)n2)cc1,i
Cc1nn(C)c2c1c(C(F)(F)F)cc(=O)n2CC(=O)N1CCN(c2ccccc2F)CC1,i
CC(=O)N1CCN(Cc2nc(-c3cccs3)oc2C)CC1,i
C=CCOc1ccc2c(c1)CCC1C2CCC2(C)C(=O)CCC12 (centres undefined),i
CC(=O)Nc1ccc(OCC(=O)N2CCc3ccccc3C2)cc1,i
Cc1ccccc1CC(=O)N1CCC[C@H]1c1nc(-c2ccc(F)cc2)no1,i
CCc1nc2c(c(-c3ccc(O)cc3)n1)CCN(Cc1ccc(OC(F)(F)F)cc1)CC2,i
C=CCN1CC(C(=O)N2CCn3nc(Cc4ccccc4)cc3C2)CC1=O (centres undefined),i
COc1ccc2cnn(CC(=O)N3CCN(c4cccc(Cl)c4)CC3)c(=O)c2c1OC,i
COCCn1c(SCc2cc(F)ccc2OC)nnc1-c1ccncc1,i
O=C1Nc2ccccc2CC12CCN(Cc1ccc(OC(F)(F)F)cc1)C2 (centres undefined),i
COc1ccc(S(=O)(=O)NCC2CCCN(C(=O)c3cccnc3C)C2)cc1 (centres undefined),i
Cc1ccc(CNC(=O)c2ccc3c(c2)CN(Cc2ccc(O)c(F)c2)CCO3)cc1,i
CNC(=O)CCn1ncc2cc(OCc3ccccc3-c3ccc(F)cc3)ccc21,i
O=C(c1cc(C2CC2)[nH]n1)N1CCc2nn(Cc3ccccc3)c(=O)n2CC1,i
COCC(=O)N1CCCN(Cc2cccnc2)c2ccccc21,i
Cc1nc(N2CCCCC2)ncc1C(=O)NC1CCOC2(CCOCC2)C1 (centres undefined),i
Cc1nc(N2CCCCC2)ncc1C(=O)N[C@H]1[C@H]2CCO[C@H]2[C@@H]1N(C)C,22.4µM*
CCc1nc2c(c(-c3ccc(Cl)cc3)n1)CCN(Cc1cccnc1)CC2,i
COc1ccc(Cl)cc1C(=O)N1C[C@@H](CO)[C@H](c2nc(C)no2)C1,i
SMILES,KDM5B inhibitor
COc1ccc(CC2CN(C(=O)c3ccnc(N)c3)CCO2)cc1 (centres undefined),25.1µM*
COc1cc(CC(=O)N2Cc3[nH]cnc3CC2C(=O)O)cc(OC)c1OC (centres undefined),i
CC1(CCCCc2ccccc2)COc2ccc(C(=O)NCCN3CCOCC3)cc2N1 (centres undefined),35.5µM*
Cn1cc(-c2nc(N3CCOCC3)cc3c2CN(CC2CC2)C3=O)cn1,i
Cc1ncsc1CN1CCCCC1c1nc(CCOCC2CC2)no1 (centres undefined),17.8µM*
CCc1nc2c(=O)n(CC(=O)NC(C)c3ccccc3)nc(C)c2s1 (centres undefined),i
CO[C@H]1O[C@@H]2COC(c3ccccc3)O[C@H]2[C@@H]2OC(c3ccccc3)O[C@H]12 (some centres undefined),i
O=[N+]([O-])c1cc(S(=O)(=O)Nc2ccc(Cl)cc2)ccc1N/N=C/c1ccc(-c2ccccc2)cc1,i
Cc1ccc(CN(CC(=O)N2CCc3ccccc3C2)S(=O)(=O)c2ccc(Cl)cc2)cc1,i
O=C(Nc1ccc(OC2CCCC2)cc1)c1cccnc1,i
CC(=O)N1C[C@@H]2CCCN3CCC[C@@H]([C@H]23)[C@H]1CCCC(=O)NCCN(C)C,28.2µM*
CCn1c(CO)nnc1C1CC(NC(=O)c2nc(-c3ccccc3)[nH]c2C)C1 (centres undefined),i
Cc1noc2c(NC(C)C)cc(-c3cccs3)nc12,i
CCn1ccc(C(=O)N[C@@H]2CN(Cc3ccccc3)C[C@H]2CN(C)C)n1,i
CN(C)C[C@@H]1CN(Cc2cccnc2)C[C@H]1NC(=O)c1ccc(C#N)cc1,i
FC(F)(F)c1cc(N2CCNCC2)c2ccccc2n1,i
Cc1ccc(CN(C(=O)c2ccccc2Br)C2CCS(=O)(=O)C2)o1 (centres undefined),i
Cn1cnnc1Sc1ccc(/C=N/Nc2ccc(S(N)(=O)=O)cc2[N+](=O)[O-])cc1[N+](=O)[O-],i
O=C(O)CCC(CNS(=O)(=O)c1ccc(F)cc1)C(F)(F)F (centres undefined),i
COc1ccc2c(c1)cc(C(=O)N1Cc3[nH]cnc3CC1C(=O)O)n2C (centres undefined),17.8µM*
FC(F)(F)c1ccc(CN2CCCC3(CC(Cc4ccccc4)=NO3)C2)cc1 (centres undefined),i
CCCCN(C)C(=O)c1cn2ccnc(-c3ccccc3)c2n1,i
COc1ccc(C(=O)Nc2ccc3c(c2)CN(Cc2ccc(F)cc2)C(=O)C(C)O3)c(OC)c1 (centres undefined),31.6µM*
COc1ccc([C@H]2C[C@@H](O)[C@@H](O)[C@@H]2NC(=O)COc2ccccc2)cc1,i
O=C(CCC1CCN(Cc2cnc[nH]2)CC1)NC1CCN(Cc2ccccc2)C1 (centres undefined),i
SMILES,KDM5B inhibitor
OC[C@@H]1CN(Cc2cccc3[nH]ccc23)C[C@H]1c1ccncc1,25.1µM*
O=C(COc1nc2ccccc2nc1N1CCOCC1)Nc1ccc(F)cc1,i
O=C(c1cccc(Br)c1)N1CCN(c2ccccn2)CC1,i
CNc1nc2c(c(C(=O)N3CCCC3)n1)CN(C(=O)Cn1nccc1C)CC2,22.4µM*
CC1CCC(NC(=O)C(c2ccccc2)c2ccccc2)CC1 (centres undefined),i
Cc1cccn2c(CC(=O)N[C@H](c3ccccn3)C3CC(O)C3)cnc12 (some centres undefined),i
Cn1c2c(c3cc(F)ccc31)CN(C(=O)Nc1ccc(F)c(Cl)c1)CC2,31.6µM*
O=C(c1ccccc1)N1CCC(Oc2nccnc2N2CCOCC2)C1 (centres undefined),i
Cc1ccc(Cl)cc1NC(=O)CN1C(=O)COc2ccc(S(=O)(=O)N3CCCCCC3)cc21,i
CCCN(C)C(=O)CC1COc2ccc(C(=O)NCCOC)cc2N1C (centres undefined),31.6µM*
O=C(O)c1cccc(OCc2nnnn2-c2ccc(Cl)cc2)c1,i
CN(CCc1ccccn1)c1ccc([N+](=O)[O-])cn1,i
O=C(NC1CCCCCCC1)C1CCN(C(=O)c2ncn3c2COC(c2ccc(F)cc2)C3)CC1 (centres undefined),i
O=C(Nc1cccc(C(=O)OCc2cc(=O)n3nc(C4CC4)sc3n2)c1)c1cccc(Cl)c1,i
O=S(=O)(Nc1ccc2cn[nH]c2c1)c1ccc(Cl)c(Cl)c1,i
Cn1nccc1-c1cc2c(ccn2C)c(C(=O)NCCc2cnc[nH]2)n1,i
CS(=O)(=O)N1CCC(C2CCN(C(=O)c3ccc4nc[nH]c4c3)C2)CC1 (centres undefined),i
COc1ccc(C(=O)NCCc2noc(-c3ccncc3)n2)cc1,i
COc1ccc(-c2noc([C@@H]3CCCN3C(=O)Cc3ccc(C)cc3)n2)cc1,i
COCCCNC(=O)C(NC(=O)c1ccccc1F)C1CCN(C(=O)C2CC2)CC1 (centres undefined),i
O=C(Cn1ccn2nc3c(c2c1=O)CCCCC3)Nc1cc(F)ccc1F,28.2µM*
Cc1ccc(-n2ncc(C(=O)Nc3ccc(C)c(F)c3)c2C2CCN(C(=O)OC(C)(C)C)CC2)cc1C,i

# Screening results (PubChem)
